Screening results from PubChem BioAssay.
NRP1-CendR mod: modulators of CendR peptide binding to human neuropilin-1; actives 0.85% (n = 360,000); inhibition, % at 25 µM; FAM-RPARPAR peptide binding to NRP-1, fluorescence polarization; O14786;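 active = inhibition or corrected inhibition above about 18%, plus a signal ratio from 0.5 to 1.5, limit read from the data, passing the limit was not always enough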
MEKK2 mut-MEK5: signal of MEK5 binding to mutant human MEKK2 PB1 domain. bead flow cytometry, Alexa488-MEK5 binding to MEKK2 mutant. percent response, % at 10 µM. actives 0.35% (n = 290,000). AID 1530; in the data active = percent response above about 24%, passing the limit was not always enough
SKN-1 block: blocks SKN-1 activity in C. elegans; C. elegans VP596 Pgst-4::GFP/RFP ratio, acrylamide-induced, 24 h; inhibition, % at 21.8 µM; actives 0.49% (n = 360,000);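 active = interference check ratio from 0.5 to 1.5 plus GFP to RFP signal ratio inhibition reaching or exceeding a fixed threshold, cut at about 30% in these data, passing the limit was not always enough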
MEKK2wt PB1 HTS: raises or lowers MEK5 binding to wildtype human MEKK2 PB1 domain. binding response (% of control), % at 10 µM. Q9Y2U5. bead flow cytometry, Alexa488-MEK5 binding to MEKK2 WT; actives lie on both sides. AID 1531. actives 1.1% (n = 290,000); in the data active = binding response below about 67% or above about 130%
MEKK3 PB1 HTS: MEKK3-MEK5 PB1 interaction, increase or decrease; bead-based flow cytometry, Alexa488-MEK5 binding to MEKK3; actives lie on both sides; 0 = blocked by unlabeled MEK5, 100 = vehicle; binding response (% of control), % at 10 µM; actives 1.4% (n = 290,000); AID 1529;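 active = binding response more than 3 SD above or below the average of its plate-row segment, actives on both sides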;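 also: Alexa488 bead fluorescence after subtracting the streptavidin-only scavenger bead signal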
The depositor's hits bear a star. Shown are actives, neighbours in structure and some others; about 3.2% of the full set was active somewhere.

For C[C@H](NC(=O)c1nc[nH]c1C(=O)NCCCCCNC(=O)OC(C)(C)C)c1ccccc1 the results were NRP1-CendR mod 28* and SKN-1 block 19.
O=C(COC(=O)CCc1c[nH]c2ccccc12)NC(c1ccccc1)c1ccccc1 was read as NRP1-CendR mod -9, MEKK2 mut-MEK5 0, SKN-1 block 11, MEKK2wt PB1 HTS 103 and MEKK3 PB1 HTS 136*.
For Oc1ccc(/C=N/Nc2cc(N3CCOCC3)nc(N3CCOCC3)n2)cc1O the results were NRP1-CendR mod 26*, MEKK2 mut-MEK5 4, SKN-1 block 6, MEKK2wt PB1 HTS 101 and MEKK3 PB1 HTS 102.
For O=C1c2ccccc2C(c2nnnn2Cc2ccccc2)N1Cc1ccco1 (stereo not drawn) the results were NRP1-CendR mod 12 and SKN-1 block 1.
`O=c1[nH]cnc2c1ncn2C1OC(CO)CC1F` (stereo not drawn) gave NRP1-CendR mod 17 and SKN-1 block 22.
C=CCOc1ccc(CN(C)CC(O)COc2cccc3ccccc23)cc1 (stereo not drawn) was read as NRP1-CendR mod 10, MEKK2 mut-MEK5 14, SKN-1 block -2, MEKK2wt PB1 HTS 142* and MEKK3 PB1 HTS 107.
`COc1cc(OC)c2c(-c3ccccc3)cc(=O)oc2c1C(CCN1CCOCC1)c1ccc(N(C)C)cc1` (stereo not drawn) gave NRP1-CendR mod -9 and SKN-1 block 0.
For O=C(COc1ccccc1[N+](=O)[O-])N1CCN(c2ccccn2)CC1 the results were NRP1-CendR mod -6 and SKN-1 block -6.
For O=C(OCc1nnc(-c2cccs2)o1)C1=NN(c2ccccc2)C(=O)CC1 the results were NRP1-CendR mod -12 and SKN-1 block 13.
O=C(NCc1ccccc1)C1c2ccccc2OCC(=O)N1CC(F)(F)F (stereo not drawn) was read as NRP1-CendR mod -8 and SKN-1 block -8.
Screening Cc1ccc(S(=O)(=O)Nc2ccccc2C(=O)N2CCCCC2)cc1 returned NRP1-CendR mod 11, MEKK2 mut-MEK5 9, SKN-1 block 11, MEKK2wt PB1 HTS 107 and MEKK3 PB1 HTS 101.
`Cc1ccc(C(=O)N(C)CC(=O)Nc2ccc(N3CCOCC3)cc2)s1` gave NRP1-CendR mod -3 and SKN-1 block 35*.
Screening CCN1C(=O)/C(=C/N(C)c2ccccc2)OC1=S returned NRP1-CendR mod -18, MEKK2 mut-MEK5 0, SKN-1 block 36*, MEKK2wt PB1 HTS 96 and MEKK3 PB1 HTS 97.
`COc1cccc(CN(C)C(=O)c2ccc(S(=O)(=O)Nc3cccc(C)c3C)cc2)c1OC` gave NRP1-CendR mod -15 and SKN-1 block -14.
Screening CC(C)CCNC(=O)c1onc(CSc2nc3ccccc3[nH]2)c1C(=O)NCCC(C)C returned NRP1-CendR mod 8, MEKK2 mut-MEK5 -10, SKN-1 block 14, MEKK2wt PB1 HTS 90 and MEKK3 PB1 HTS 98.
Screening COc1cc(/C=C2/SC(=S)N(CCC(=O)N3CCN(C)CC3)C2=O)cc(OC)c1OC returned NRP1-CendR mod -7 and SKN-1 block -14.
CCCN1CCc2c(sc(NC(=O)c3ccc(S(=O)(=O)N4CCN(C(=O)OCC)CC4)cc3)c2C(N)=O)C1 was read as NRP1-CendR mod -72, MEKK2 mut-MEK5 4, SKN-1 block -4, MEKK2wt PB1 HTS 4.0* and MEKK3 PB1 HTS 102.
Cc1ccc(NC(=O)c2cc(-c3cc(F)ccc3OCC3CCCO3)n[nH]2)cc1NS(C)(=O)=O (stereo not drawn) was read as NRP1-CendR mod 28* and SKN-1 block 15.
For CC(C)CC(=O)Nc1ccc(Nc2ccccc2)cc1 the results were NRP1-CendR mod 5, MEKK2 mut-MEK5 2, SKN-1 block 35*, MEKK2wt PB1 HTS 88 and MEKK3 PB1 HTS 85.
`O=C(c1cc(Br)ccc1O)N1CCN(S(=O)(=O)Cc2ccccc2)CC1` gave NRP1-CendR mod -3 and SKN-1 block -20.
`CCC1=C(OC(=O)N(CC)CC)N2C(=O)OC(=NCC3CC3)[C@]2(Cc2ccccc2)[C@H]2C1=CC[C@H]1C(=O)N(C)C(=O)[C@H]12` gave NRP1-CendR mod 26*, MEKK2 mut-MEK5 3, SKN-1 block -3, MEKK2wt PB1 HTS 101 and MEKK3 PB1 HTS 105.
Screening O=c1cc(CN2CCN(c3ccccc3)CC2)c2ccccc2o1 returned NRP1-CendR mod -2 and SKN-1 block -2.
Screening CN(C)c1cccc2c(S(=O)(=O)NC(=O)[C@H]3O[C@@H](n4cnc5c(N)ncnc54)[C@H](O)[C@@H]3O)cccc12 returned NRP1-CendR mod 25* and SKN-1 block 3.
Screening COc1ccc(OC)c(CNS(=O)(=O)c2cc(CN3C(=O)c4cccnc4C3=O)ccc2OC)c1 returned NRP1-CendR mod -2, MEKK2 mut-MEK5 2, SKN-1 block 11, MEKK2wt PB1 HTS 103 and MEKK3 PB1 HTS 96.
Screening COc1cc(OCc2ccccc2)c(CC(=O)O)c([N+](=O)[O-])c1 returned NRP1-CendR mod 3 and SKN-1 block 9.
`Nc1cc(Cl)ccc1Oc1ccccc1` gave NRP1-CendR mod 6, MEKK2 mut-MEK5 -7, SKN-1 block -4, MEKK2wt PB1 HTS 93 and MEKK3 PB1 HTS 88.
Screening CCN(CCn1cccn1)C(=O)CCc1nnc(Cc2c[nH]c3ccccc23)o1 returned NRP1-CendR mod 21*, MEKK2 mut-MEK5 -8, SKN-1 block 6, MEKK2wt PB1 HTS 88 and MEKK3 PB1 HTS 98.
CC(C)(C)c1cc(NCc2ccccn2)n2ncc(-c3ccc(Cl)cc3)c2n1 was read as NRP1-CendR mod 2, MEKK2 mut-MEK5 -8, SKN-1 block 5, MEKK2wt PB1 HTS 93 and MEKK3 PB1 HTS 91.
`c1ccc(-c2ccc(-c3nc(-c4ccncc4)no3)cc2)cc1` gave NRP1-CendR mod 1, MEKK2 mut-MEK5 0, SKN-1 block 11, MEKK2wt PB1 HTS 98 and MEKK3 PB1 HTS 101.
`CCC(C)NC(=O)C1CCN(c2nc(C)cc(C)n2)CC1` (stereo not drawn) gave NRP1-CendR mod 4, MEKK2 mut-MEK5 0, SKN-1 block -3, MEKK2wt PB1 HTS 99 and MEKK3 PB1 HTS 99.
For COc1ccc(-c2ccc(/C=C3/C(=N)N4C(C)=CSC4=NC3=O)o2)c([N+](=O)[O-])c1 the results were NRP1-CendR mod -31, MEKK2 mut-MEK5 -4, SKN-1 block 43*, MEKK2wt PB1 HTS 94 and MEKK3 PB1 HTS 91.
`COc1ccc(CNC(C)C(=O)Nc2ccc3ccccc3c2)cc1OC` (stereo not drawn) gave NRP1-CendR mod 3, MEKK2 mut-MEK5 0, SKN-1 block 51*, MEKK2wt PB1 HTS 101 and MEKK3 PB1 HTS 98.
CC1(C(=O)Nc2ccccc2F)CCN1C(=O)Cc1ccc(-c2ccccc2)cc1 (stereo not drawn) was read as NRP1-CendR mod 8 and SKN-1 block 17.
